According to PubChem BioAssay (NCATS):
“And” between values parts separate entries of the source, which are not always exact repeats. Equal values may be shown once. Inconclusive results are not listed. The source made the active and inactive calls. Unless noted, calls come from the whole dose curve; as a rule, active = well fitted curve in the direction sought with a large enough effect; inconclusive = small, poorly fitted or top-dose-only effect, or another doubt; inactive = no such curve, though single readings can be large; an effect the other way counts as inactive or inconclusive.

Experiments:
[1] = qHTS Assay for Identifying Gametocytocidal Compounds (AID 743244); note: potency is the fitted concentration of half-maximal effect;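 for max response: % is set by controls: 0 for no effect and ±100 for the full control effect; actives lower the fluorescent signal which means gametocytes are killed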; details: P. falciparum 3D7 stage III-V gametocytes, alamarBlue, 72 h; max response: active compounds read low
In short: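 In this qHTS viability screen, late-stage 3D7 gametocytes are incubated with compound for 72 h, then with alamarBlue for 24 h; reduced resorufin fluorescence marks killing.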

[2] = qHTS assay for measurement of the activity of small molecule inhibitors on Zika virus induced Caspase-3 activity in human iPSC derived neural progenitor cells (hNPCs) (AID 1224857); note: % of control where 0% means no effect; nearly all actives have a fitted effect of over 65% in size
In short: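 In medium with heparin 2 ug/ml and cyclopamine 2 uM, hNPCs (350 cells/well) received compound for one hour and then Zika virus at 2 FFU/cell; caspase activity was measured by Caspase-Glo 3/7 luminescence 6 h post-infection.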

[3] = qHTS assay for measurement of the activity of small molecule inhibitors on Zika virus induced Caspase-3 activity in human astrocytoma cells (AID 1224859);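 note: plate controls were ZIKV-infected untreated cells for no effect and uninfected cells for full effect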
In short: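 A cell-based luminescent caspase-3/7 assay used SNB-19 cells infected with ZIKV (2 FFU/cell) for 6 h following 1 h compound pretreatment.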

[4] = qHTS assay to identify small molecule inhibitors of chordoma cells - UCH-1 (AID 1259355); note: % is set by controls: 0 for no effect and ±100 for the full control effect; nearly all actives have a fitted effect of over 55% in size
In short: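 Luminescent ATP read-out (CellTiter-Glo, 30min at room temperature) measured viability of UCH-1 cells exposed for 48hr to test drugs at 15 concentrations, co-dosed with a five-agent combination of auranofin, camptothecin, doxorubicin, rubitecan and topotecan.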

[5] = qHTS assay to identify small molecule inhibitors of chordoma cells - UCH-2 (AID 1259356); note: series mostly up to about 46 µM; % is set by controls: 0 for no effect and ±100 for the full control effect
[6] = molecular target: Peroxisome proliferator-activated receptor alpha (Homo sapiens) (UniProt Q07869); test: qHTS assay for small molecule agonists of the peroxisome proliferator-activated receptor alpha (PPARalpha) signaling pathway (AID 651778); details: PathHunter PPARalpha complementation, chemiluminescence, 6 h; active compounds read high; note: % of control where 0% means no effect
In short: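 Cells plated at 2,000/well and held overnight at 37 C, 5% CO2, then compound added by pin tool for 6 hr; after PathHunter detection reagent and 60 min at room temperature, chemiluminescence from enzyme complementation was read.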

[7] = qHTS assay for small molecule agonists of the antioxidant response element (ARE) signaling pathway measured by Nrf2-dependant transcriptional activity (AID 720636; active = well fitted curve in the direction sought with a large enough effect in the repeat runs; an effect the other way counts as inactive or inconclusive;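 note: HepG2 cells with an ARE-driven luciferase reporter; % of control where 0% means no effect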)
In short: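 Reporter gene assay, HepG2 ARE-luc: 16 hr compound, 37 C, 5% CO2; read-out luciferase luminescence.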

[8] = qHTS assay for small molecule agonists of the antioxidant response element (ARE) signaling pathway measured by Nrf2-dependant transcriptional activity - cell viability counter screen (AID 720653; active = well fitted curve in the direction sought with a large enough effect in the repeat runs; an effect the other way counts as inactive or inconclusive; note: % is set by controls: 0 for no effect and ±100 for the full control effect); details: ARE-bla HepG2 viability, CellTiter-Glo ATP luminescence, 16 h; active compounds read low
In short: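 ARE-bla HepG2 cells (2,000/well) rested 5 hrs at 37C/5% CO2, then exposed to compounds in DMSO for 16 hrs. Viability was read in the same wells as intracellular ATP by luminescence, 30 min at room temperature after reagent addition.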

[9] = qHTS assay for cell viability of HEK293 cells (AID 743288); details: ATP luminescence (CellTiter-Glo), 18 h, active compounds read low; note: % is set by controls: 0 for no effect and ±100 for the full control effect; nearly all actives have a fitted effect of over 50% in size
In short: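 Parental HEK293 cells, 2,000 per well, preincubated at least 5 h at 37 C, then exposed to compounds in DMSO for 18 h at 37 C. Viability by CellTiter-Glo ATP luminescence after 30 min at room temperature.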

[10] = qHTS assay for cell viability of the p53RE-bla HCT-116 cell line (AID 743292); note: % is set by controls: 0 for no effect and ±100 for the full control effect; nearly all actives have a fitted effect of over 55% in size
In short: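 Readout: CellTiter-Glo luminescence after 30 min RT. Treatment: compounds in DMSO, 16 h, 37 C. Cells: CellSensor p53RE-bla HCT-116, 4,000/well, preincubated 5 h.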

[11] = qHTS assay for small molecule antagonists of the retinoid-related orphan receptor gamma (ROR-gamma) signaling pathway - cell viability counter screen (AID 720652; active = well fitted curve in the direction sought with a large enough effect in the repeat runs; an effect the other way counts as inactive or inconclusive;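 note: series mostly up to about 92 µM; compound exposure lasted 16 hr before ATP read; % is set by controls: 0 for no effect and ±100 for the full control effect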)
In short: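 Counter screen in CHO cells carrying TET-inducible ROR-gamma and an ROR response element-luciferase reporter; cells plated 5 hr, compound pinned, doxycycline added, then 16 hr at 37 C. Viability read as intracellular ATP by CellTiter-Glo luminescence.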

[12] = molecular target: Nuclear receptor ROR-gamma (Homo sapiens) (UniProt P51449); test: qHTS assay for small molecule antagonists of the retinoid-related orphan receptor gamma (ROR-gamma) signaling pathway (AID 651802); note: series mostly up to about 92 µM; % is set by controls: 0 for no effect and ±100 for the full control effect; nearly all actives have a fitted effect of over 60% in size
In short: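 CHO cells carrying TET-inducible ROR-gamma and an ROR response element–luciferase reporter were exposed to compound, then induced with doxycycline. After 16hr at 37C, luminescence was read; lower signal indicates antagonism.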

Sequence of Peroxisome proliferator-activated receptor alpha (Homo sapiens) (Q07869 whole entry, looked up): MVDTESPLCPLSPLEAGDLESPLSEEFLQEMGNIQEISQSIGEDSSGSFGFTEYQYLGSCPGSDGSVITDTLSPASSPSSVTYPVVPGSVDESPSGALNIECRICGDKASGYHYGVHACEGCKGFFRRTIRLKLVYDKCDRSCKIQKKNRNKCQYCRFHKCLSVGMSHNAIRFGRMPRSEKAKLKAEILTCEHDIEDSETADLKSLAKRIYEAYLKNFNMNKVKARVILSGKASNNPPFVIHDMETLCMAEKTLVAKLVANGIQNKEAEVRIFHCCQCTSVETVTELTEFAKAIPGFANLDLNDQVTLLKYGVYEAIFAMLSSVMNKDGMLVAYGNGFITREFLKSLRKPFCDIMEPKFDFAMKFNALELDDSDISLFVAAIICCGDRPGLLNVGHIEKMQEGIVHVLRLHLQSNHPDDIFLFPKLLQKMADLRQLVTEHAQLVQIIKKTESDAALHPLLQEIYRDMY
Sequence of Nuclear receptor ROR-gamma (Homo sapiens) (P51449 whole entry, looked up): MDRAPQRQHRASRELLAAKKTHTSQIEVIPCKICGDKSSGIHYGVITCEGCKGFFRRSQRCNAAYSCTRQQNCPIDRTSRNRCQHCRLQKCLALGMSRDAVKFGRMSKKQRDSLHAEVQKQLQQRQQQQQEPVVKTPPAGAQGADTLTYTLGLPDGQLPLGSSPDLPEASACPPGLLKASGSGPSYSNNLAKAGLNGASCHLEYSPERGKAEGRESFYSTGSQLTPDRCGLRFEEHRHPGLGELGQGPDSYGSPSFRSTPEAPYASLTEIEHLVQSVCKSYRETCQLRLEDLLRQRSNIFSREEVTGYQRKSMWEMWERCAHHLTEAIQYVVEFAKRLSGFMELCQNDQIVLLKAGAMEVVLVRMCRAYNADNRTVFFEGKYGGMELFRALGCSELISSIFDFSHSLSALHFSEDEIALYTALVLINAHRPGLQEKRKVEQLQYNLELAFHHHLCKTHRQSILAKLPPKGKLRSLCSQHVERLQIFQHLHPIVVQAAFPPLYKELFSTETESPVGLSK

O=c1[nH]c2cc(C(F)(F)F)c(N3CCOCC3)cc2n(CP(=O)(O)O)c1=O
inactive: max response [1] 2.6% | outcome [2] | outcome [3] | outcome [4] | outcome [5]

OCc1ccc(Cl)cc1Cl
inactive: max response [1] -2.07% | outcome [2] | outcome [3] | outcome [4] | outcome [5]

O=C(CN1CCNCC1)NC1CCCCC1
inactive: outcome [2] | outcome [3] | outcome [4] | outcome [5]

OC[C@@H](O)[C@@H](O)[C@H](O)[C@H](O)CO
inactive: max response [6] -1.72% | outcome [7] | max response [8] -1.54% | max response [1] 5.56% | max response [9] -10.6% | outcome [10] | outcome [2] | outcome [3] | outcome [4] | outcome [5]

CC(C)=CCC/C(C)=C/CO
inactive: max response [6] -2.93% | outcome [7] | max response [8] 4.56% | max response [1] 19.8% | max response [9] 0.933% | outcome [10] | outcome [2] | outcome [3] | outcome [4] | outcome [5]

Cc1cc(O)cc(C)c1Cl
inactive: max response [6] -0.107% | outcome [7] | max response [8] 0.227% | max response [1] -2.6% | max response [9] -9.96% | outcome [10] | outcome [2] | outcome [3] | outcome [4] | outcome [5]

COc1ccc(O)cc1
inactive: max response [6] -1.68% | outcome [7] | outcome [11] | max response [8] -1.63% | max response [1] -2.64% | max response [9] -0.79% | outcome [10] | outcome [2] | outcome [3] | outcome [4] | outcome [5]

NC(N)=NS(=O)(=O)c1ccc(N)cc1
inactive: outcome [2] | outcome [3] | outcome [4] | outcome [5]

Cc1ccc(C(C)C)c(O)c1
inactive: max response [6] -0.976% | outcome [7] | max response [8] -4.59% | max response [1] 22.6% | max response [9] -16.2% | outcome [10] | outcome [2] | outcome [3] | outcome [4] | outcome [5]

COC(=O)c1ccc(O)cc1
inactive: max response [6] -1.49% | max response [8] -3.37% | max response [1] -9.3% | max response [9] 1.25% | outcome [10] | outcome [2] | outcome [3] | outcome [4] | outcome [5]

O=C1C(c2[nH]c3ccccc3c2O)=Nc2ccccc21
inactive: max response [6] -5.35% | outcome [12] | outcome [7] | outcome [11] | max response [8] -0.733% | max response [9] 1.4% | outcome [10] | outcome [2] | outcome [3] | outcome [4] | outcome [5]

Nc1c2c(nc3c1CCC3)CCCC2
active: Potency [1] 11.2 µM
inactive: outcome [2] | outcome [3] | outcome [4] | outcome [5]

CC(=O)Nc1ccccc1
inactive: max response [6] -5.14% | outcome [7] | outcome [11] | max response [8] -3.41% | max response [1] 9.51% | max response [9] -0.588% | outcome [10] | outcome [2] | outcome [3] | outcome [4] | outcome [5]

CN(C/C=C/C#CC(C)(C)C)Cc1cccc2ccccc12
inactive: max response [1] -1.43% | outcome [2] | outcome [3] | outcome [4] | outcome [5]

C=CCN1C[C@H](C(=O)N(CCCN(C)C)C(=O)NCC)C[C@@H]2c3cccc4[nH]cc(c34)C[C@H]21
inactive: outcome [2] | outcome [3] | outcome [4] | outcome [5]

CC(=O)Nc1cccc(O)c1
inactive: max response [6] -0.0766% | outcome [7] | outcome [11] | max response [8] 3.22% | max response [1] 5.77% | max response [9] -4.32% | outcome [10] | outcome [2] | outcome [3] | outcome [4] | outcome [5]

O=C(O)CCCCC1CCSS1 (stereo not given)
inactive: max response [6] -5.44% and -4.99% | outcome [7] | max response [8] 10.3% and -9.69% | max response [1] 3.67% | max response [9] -11.1% and -8.74% | outcome [10] | outcome [2] | outcome [3] | outcome [4] | outcome [5]

C[N+]1(C)CCCC(OC(=O)C(O)(c2ccccc2)c2ccccc2)C1 (stereo not given)
inactive: max response [1] 8.34% | outcome [2] | outcome [3] | outcome [4] | outcome [5]

CO[C@@]1(NC(=O)C(C(=O)O)c2ccc(O)cc2)C(=O)N2C(C(=O)O)=C(CSc3nnnn3C)CO[C@@H]21 (stereo not given in full)
inactive: max response [1] 2.23% | outcome [2] | outcome [3] | outcome [4] | outcome [5]

O=C1c2ccccc2C(=O)C1c1ccc(Br)cc1
inactive: max response [1] -7.34% | outcome [2] | outcome [3] | outcome [4] | outcome [5]

Cn1cc(C(=O)[C@@H]2CCc3nc[nH]c3C2)c2ccccc21
inactive: max response [1] -8.94% | outcome [2] | outcome [3] | outcome [4] | outcome [5]

CC(CSC(=O)c1ccccc1)C(=O)N1C[C@@H](Sc2ccccc2)C[C@H]1C(=O)O (stereo not given in full)
inactive: max response [1] 2.09% | outcome [2] | outcome [3] | outcome [4] | outcome [5]

CCN1CC(CCN2CCOCC2)C(c2ccccc2)(c2ccccc2)C1=O (stereo not given)
inactive: max response [1] 3.23% | outcome [2] | outcome [3] | outcome [4] | outcome [5]

O=c1[nH]c(=O)c2ccccc2o1
inactive: max response [1] -4.26% | outcome [2] | outcome [3] | outcome [4] | outcome [5]
